Test results reported in PubChem BioAssay (NCI).
About 83,000 compounds went through this panel and 20% of them were active in at least one assay; those are over-represented in the sample as a whole.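 Single-dose data. Exposure time 48 hours. Values below 10 considered active.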 Unmarked numbers belong to inactive results. Calls of active or inactive are those of the source.

System: MDA-MB-468 breast
Assay: NCI-60 one-dose screen, 48 h (100 = growth as untreated, 0 = no growth, -100 = all killed)
Settings: 10 µM unless noted

SMILES	growth
COC(=O)/C(CCC=C(C)C)=C1\[C@@H](OC(C)=O)C[C@@]2(C)[C@H]1CC(=O)N[C@H]1[C@@]3(C)CCNC(=O)[C@@H](C)[C@@H]3CC[C@@]12C	99.7%
CSc1nc(S(C)(=O)=O)nc2[nH]c(=O)[nH]c12	103%
NC(=O)c1cc2c3ccccc3ccn2c1-c1ccccc1	17.5%
Nc1ccc2cc(S(=O)(=O)O)cc(O)c2c1N=Nc1ccc(F)cc1	118%
COc1cc(OC)c2ccc(=O)oc2c1	103%
CC(O)CCC(C)[N+](=O)[O-] (stereo not given)	107%
Nc1cc(N)c(N)cc1N	84.7%
COc1ccc2cnc(N)c(C#Cc3cc(C(=O)Nc4ccc(CN5CCN(C)CC5)c(C(F)(F)F)c4)cnc3C)c2c1	91.2%
CC(=O)OCc1nc(C#N)c(N(C)C)o1	94.1%
COc1cc(NC(=O)CCSc2nc3ccccc3c(=O)n2CCc2ccccn2)cc(OC)c1OC	91.8%
O=C(CN1CCN(c2cc(=O)n(-c3ccccc3)c3ccccc23)CC1)Nc1nc(-c2ccc(Cl)cc2)cs1	9.61% (active)
COc1cc(/C=C/c2cc(/C=C/c3ccc(O)c(OC)c3)n(C(=O)Nc3ccc(F)c(Cl)c3)n2)ccc1O	-27.6% (active)
CC1(C)OC2OC3C(CN)OC(c4ccccc4)OC3C2O1 (stereo not given)	116%
O=C(c1ccc(Cl)cc1)N1CCCCC1	101%
N#CSCC1CC(O)(c2ccccc2)C(c2ccccc2)C(c2ccc(Cl)cc2)O1 (stereo not given)	-58.9% (active)
